In the library only some 12% were active in any assay of this set; here they are far more common.
L3MBTL1 inh – inhibitors of human L3MBTL1. Q9Y468. AID 485360. 230,000 tested, 0.66% active. AlphaScreen L3MBTL1–H3K9me1 peptide binding. Potency, µM (doses to about 57.1 µM), usual class: inhibitors; further: nearly all actives have a fitted effect of over 60% in size
Target sequence (Q9Y468 whole entry, looked up): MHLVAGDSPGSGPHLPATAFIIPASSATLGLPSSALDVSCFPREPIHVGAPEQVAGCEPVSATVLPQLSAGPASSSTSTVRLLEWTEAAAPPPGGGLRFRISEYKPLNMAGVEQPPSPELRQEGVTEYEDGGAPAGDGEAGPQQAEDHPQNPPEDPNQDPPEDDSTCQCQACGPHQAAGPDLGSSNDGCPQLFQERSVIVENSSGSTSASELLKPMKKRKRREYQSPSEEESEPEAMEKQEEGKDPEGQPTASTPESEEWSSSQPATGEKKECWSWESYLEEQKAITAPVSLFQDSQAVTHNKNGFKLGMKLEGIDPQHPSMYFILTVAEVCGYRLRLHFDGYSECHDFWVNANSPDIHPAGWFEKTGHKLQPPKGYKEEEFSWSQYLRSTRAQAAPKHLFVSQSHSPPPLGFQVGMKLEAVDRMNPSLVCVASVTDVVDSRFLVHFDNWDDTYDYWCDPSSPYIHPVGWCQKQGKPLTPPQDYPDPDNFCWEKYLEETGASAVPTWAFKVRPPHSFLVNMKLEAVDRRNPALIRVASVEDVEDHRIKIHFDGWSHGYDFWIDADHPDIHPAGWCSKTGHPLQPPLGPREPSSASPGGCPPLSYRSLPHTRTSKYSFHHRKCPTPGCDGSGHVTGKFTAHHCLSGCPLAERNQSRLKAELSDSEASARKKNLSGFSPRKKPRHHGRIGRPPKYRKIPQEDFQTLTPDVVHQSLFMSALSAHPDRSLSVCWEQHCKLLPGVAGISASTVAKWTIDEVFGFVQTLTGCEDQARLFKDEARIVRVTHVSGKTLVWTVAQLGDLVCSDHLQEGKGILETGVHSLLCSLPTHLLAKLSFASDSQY
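AlphaScreen proximity signal between nickel-chelate acceptor and streptavidin donor beads (final 10 ug/mL) reports binding of 50 nM L3MBTL1 to 75 nM biotin-H3 K9me1 peptide; complex incubated with compounds 30 min at room temperature; cefsulodin titration as control.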
G9a block – blocks human histone lysine methyltransferase G9a. Q96KQ7. G9a H3K9 monomethylation, AlphaScreen, 2 h. Potency, µM (doses to about 102 µM), most hits filed as inhibitors. 350,000 tested, 8.8% active. AID 504332; further: nearly all actives have a fitted effect of over 75% in size
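Enzyme 20 nM + cpd, 15 min RT; add b-H3K9 pep 500 nM / SAM 20 uM; 2 h RT; anti-H3K9me1 Ab 0.5 ug/mL + SA donor / anti-rabbit acceptor beads 20 ug/mL each, 10 min; AlphaScreen read.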
BAZ2B inh – inhibitors of human BAZ2B bromodomain | Q9UIF8 | AlphaScreen BAZ2B-H3K14Ac peptide displacement | Potency, µM (titrated, usually from 114 µM), actives largely listed as inhibitors | 360,000 tested, 4.4% active | AID 504333; further: nearly all actives have a fitted effect of over 60% in size
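Multi-concentration screen (max 110 uM) measuring displacement of acetylated histone H3 peptide from BAZ2B by AlphaScreen, using 50 nM protein, 50 nM peptide and 10 ug/mL streptavidin donor plus Ni-chelate acceptor beads.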
HP1b binding inh – HP1-beta chromodomain-methylated histone interaction inhibition. 390,000 tested, 0.56% active. AlphaScreen HP1-beta / biotin-H3K9me3 peptide binding. Potency, µM (titrated, usually from 114 µM), actives largely listed as inhibitors. P83916; further: nearly all actives have a fitted effect of over 70% in size
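AlphaScreen: HP1-beta (50 nM) preformed 30 min with biotin-H3(1-18)K9me3 peptide (50 nM) in PBS pH 7.4, 0.01% Tween-20. Compound added for 30 min at RT, then streptavidin donor/nickel chelate acceptor beads (10 ug/mL) for 30 min.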
Sfp inh – inhibitors of Bacillus subtilis Sfp phosphopantetheinyl transferase | Q9F4F7 | Biochemical Sfp PPTase activity, qHTS | Potency, µM, actives largely listed as inhibitors | 310,000 tested, 3.5% active | AID 1490;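 further: the enzyme is Sfp with the accession as filed and its product quenches rhodamine fluorescence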
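Fluorescence-quenching assay: 15 nM Sfp-PPTase preincubated 15 min at room temperature with compound, then 5 uM rhodamine-CoA and 12.5 uM BHQ-2-labelled YbbR peptide added. Fluorescence (ex 525/em 598 nm) read at start and after 30 min; difference gives rate.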
JMJD2A Tudor inh – JMJD2A Tudor domain (human) inhibition. AlphaScreen JMJD2A-Tudor / H3K4me3 peptide binding. 390,000 tested, 4.4% active. Potency, µM (series often up to 114 µM), hits mostly inhibitors; further: nearly all actives have a fitted effect of over 50% in size
Of the large screens only hits and unclear results are named; the others gave an inactive call. The call rests on the fitted dose curve; in most records, active means well fitted curve in the direction sought with a large enough effect; inconclusive means small, poorly fitted or top-dose-only effect, or another doubt; inactive means no such curve, though single readings can be large; an effect the other way counts as inactive or inconclusive.

S=c1cn[nH]c2ccccc12	HP1b binding inh 89µM, JMJD2A Tudor inh 4.5µM (no result: L3MBTL1 inh, G9a block, BAZ2B inh, Sfp inh)
O=C(NNc1ccc([N+](=O)[O-])cc1[N+](=O)[O-])c1ccco1	G9a block 40µM, BAZ2B inh 40µM, HP1b binding inh inconclusive, JMJD2A Tudor inh inconclusive (no result: L3MBTL1 inh)
COc1ccc(N2CCN(C(CNS(=O)(=O)c3cc(F)ccc3F)c3cccnc3)CC2)cc1 (configuration not stated)	G9a block 45µM, JMJD2A Tudor inh inconclusive (no result: L3MBTL1 inh)
Cc1ccc(CCNC(=O)C23CN(Cc4ccccc4)CC2C(c2cccc([N+](=O)[O-])c2)=NO3)cc1 (configuration not stated)	G9a block inconclusive
Cc1cn2c(=O)c(S(=O)(=O)N3CCN(c4cc(Cl)ccc4C)CC3)c(C)nc2s1	none (no result: L3MBTL1 inh, Sfp inh)
C=CCNCC(O)COc1ccc(C(C)=O)cc1OC (configuration not stated)	BAZ2B inh 50µM, HP1b binding inh 71µM, Sfp inh inconclusive, JMJD2A Tudor inh 2µM (no result: G9a block)
O=C(CSCc1ccc(F)cc1)N1CCc2c([nH]c3ccccc23)C1c1ccccc1 (configuration not stated)	JMJD2A Tudor inh inconclusive (no result: L3MBTL1 inh, Sfp inh)
COc1ccc(N2CCN(C(=O)c3cc4c(s3)CCCCC4)CC2)cc1	L3MBTL1 inh inconclusive, G9a block inconclusive, BAZ2B inh 12.6µM, HP1b binding inh inconclusive, JMJD2A Tudor inh 50.1µM (no result: Sfp inh)
Cc1cc(-c2nc(C)c(C(=O)NNS(=O)(=O)c3cccc(C(F)(F)F)c3)s2)no1	none (no result: G9a block)
CCOc1ccc(-n2c(O)cc(=O)[nH]c2=O)cc1	G9a block 71µM, Sfp inh inconclusive (no result: L3MBTL1 inh)
O=C(CN1CCCC1)OCCCC1CCCCC1	G9a block 56.2µM
Cc1cc(C)cc(NC(=O)CSc2nccn2-c2ccccc2)c1	G9a block inconclusive, BAZ2B inh inconclusive, JMJD2A Tudor inh inconclusive (no result: L3MBTL1 inh, Sfp inh)
CN(C)CC(C)(C)CNC(=O)C1CCN(CCCc2ccccc2)CC1	G9a block inconclusive, JMJD2A Tudor inh 56.2µM
O=C(Nc1ccc(SC(F)F)cc1)c1cc(-c2ccc3c(c2)OCCO3)on1	none (no result: L3MBTL1 inh, Sfp inh)
COc1cccc(CNCCOCCO)c1OC	none (no result: BAZ2B inh)
Cc1ccc(C(=O)N/C(=C\c2ccco2)C(=O)NCCCn2ccnc2)cc1C	L3MBTL1 inh inconclusive, BAZ2B inh 7.94µM, JMJD2A Tudor inh 17.8µM
CCc1ccc(C(=O)N/N=C/c2ccc(Cl)cc2Cl)nc1	none (no result: HP1b binding inh, JMJD2A Tudor inh)
CSc1nsc(SCC(=O)Nc2ccc(O)c(C(=O)O)c2)n1	G9a block 40µM (no result: L3MBTL1 inh)
COc1cc(C(=O)O/N=C2\C=CC(=O)C(C)=C2)cc(OC)c1OC	G9a block 14µM
Cc1cc(C)cc(NC(=S)Nc2cccc3ccccc23)c1	none (no result: L3MBTL1 inh)
NCCCNCCCCNCCCNC(=O)CCc1ccc(O)cc1	G9a block inconclusive (no result: L3MBTL1 inh, BAZ2B inh, HP1b binding inh, JMJD2A Tudor inh)
CCOc1ccccc1NC1(c2ccccc2)C(=O)c2ccccc2C1=O	G9a block 11.2µM, BAZ2B inh inconclusive, HP1b binding inh inconclusive, JMJD2A Tudor inh 11.2µM (no result: L3MBTL1 inh, Sfp inh)
COc1cnc(-c2ccccn2)nc1Sc1ccc(Cl)cc1	JMJD2A Tudor inh inconclusive
OC(COC(c1ccc(Cl)cc1)c1ccc(Cl)cc1)CN1CCN(c2ccccn2)CC1 (configuration not stated)	G9a block inconclusive, BAZ2B inh 50.1µM, JMJD2A Tudor inh inconclusive
COc1ccc(S(=O)(=O)N2CCOCC2)cc1C(=O)NCC(c1ccccc1)c1ccccc1	none (no result: L3MBTL1 inh, G9a block, BAZ2B inh, Sfp inh)
O=C(CNCc1ccc(Cl)cc1)NCc1ccco1	G9a block 5.6µM, BAZ2B inh 50µM, HP1b binding inh inconclusive, JMJD2A Tudor inh 79µM
CCCCn1c(N)c(N(CC(C)C)C(=O)c2ccc(C)o2)c(=O)[nH]c1=O	G9a block inconclusive (no result: Sfp inh)
Nc1[nH]ncc1N=Nc1ccc(Cl)cc1	BAZ2B inh inconclusive (no result: L3MBTL1 inh)
Cc1cc(O)c2c(c1O)C(=O)C(O)=C(O)C2=O	Sfp inh 44.7µM (no result: L3MBTL1 inh, G9a block, BAZ2B inh, HP1b binding inh, JMJD2A Tudor inh)
O=C(NCc1ccccc1Cl)c1ccc2c(c1)NC(=O)C(CS(=O)(=O)Cc1ccc(F)cc1Cl)N2 (configuration not stated)	G9a block inconclusive (no result: L3MBTL1 inh, Sfp inh)
